Several values for one entry are separate records, joined by “and”; a condition that tells them apart may be missing. Equal entries are not always repeated. Out of some 5,500 compounds screened, about 2,000 (36%) were called active. Not shown: some 18% with an inconclusive outcome. Rule as the data show it: active = normalized growth mostly below about 0.91 (no sharp cut-off); inconclusive = no clear call, values can overlap the other calls; inactive = mostly above about 0.92. The list shows a part of the results.
Assay: chemical genetic growth profiling, strain panel (AID 1159580);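 also: tested at 20 µM; growth read once vehicle control cultures reached saturation at 30 °C; 1 = growth at the plate median or of vehicle wells; lower values mean less growth of the strain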
Conditions: S. cerevisiae deletion strains, growth OD

Measured: normalized growth

CC(C)=CC1C(CO)C1(C)C (centres undefined)
inactive: locus YAL021C, strain ccr4, stronger effect = lower value 1.01 | locus YAL026C, strain drs2, stronger effect = lower value 1.03 | locus YAL030W, strain snc1, stronger effect = lower value 1.02 | locus YBL061C, strain skt5, stronger effect = lower value 1.02 | locus YBR009C, strain hhf1, stronger effect = lower value 1.03 | locus YBR021W, strain FUR4, stronger effect = lower value 1.02 | locus YBR023C, strain chs3, stronger effect = lower value 1.02 | locus YBR171W, strain sec66, stronger effect = lower value 1.03 | locus YBR229C, strain ROT2, stronger effect = lower value 1.02 | locus YBR231C, strain swc5, stronger effect = lower value 1.02 | locus YBR279W, strain paf1, stronger effect = lower value 1.02 | locus YCL011C, strain gbp2, stronger effect = lower value 1.02 | locus YCL016C, strain dcc1, stronger effect = lower value 1.02 | locus YCL029C, strain bik1, stronger effect = lower value 0.994 | locus YCL061C, strain MRC1, stronger effect = lower value 1.01 | locus YCL069W, strain vba3, stronger effect = lower value 1.01 | locus YCR088W, strain abp1, stronger effect = lower value 1.02 | locus YDL005C, strain med2, stronger effect = lower value 1.03 | locus YDL035C, strain GPR1, stronger effect = lower value 1.03 | locus YDL040C, strain nat1, stronger effect = lower value 1.02 | locus YDL074C, strain BRE1, stronger effect = lower value 1.03 | locus YDL101C, strain DUN1, stronger effect = lower value 1.03 | locus YDL185W, strain tfp1, stronger effect = lower value 0.999 | locus YDL192W, strain arf1, stronger effect = lower value 1.01 | locus YDR001C, strain nth1, stronger effect = lower value 1.01 | locus YDR069C, strain doa4, stronger effect = lower value 1.04 | locus YDR101C, strain arx1, stronger effect = lower value 1 | locus YDR137W, strain rgp1, stronger effect = lower value 1.04 | locus YDR159W, strain sac3, stronger effect = lower value 1.03 | locus YDR162C, strain NBP2, stronger effect = lower value 1.03 | locus YDR195W, strain ref2 0.992 | locus YDR297W, strain sur2, stronger effect = lower value 1.03 | locus YDR318W, strain mcm21, stronger effect = lower value 0.995 | locus YDR334W, strain swr1, stronger effect = lower value 1.02 | locus YDR335W, strain msn5, stronger effect = lower value 1.02 | locus YDR388W, stronger effect = lower value 0.999 | locus YDR392W, strain spt3, stronger effect = lower value 0.981 | locus YDR502C, strain sam2, stronger effect = lower value 0.994 | locus YEL003W, strain gim4, stronger effect = lower value 1.02 | locus YEL037C, strain rad23, stronger effect = lower value 1.02 | locus YEL061C, strain CIN8 (second series), stronger effect = lower value 1.01 | locus YEL061C, strain CIN8, stronger effect = lower value 1.01 | locus YER015W, strain faa2, stronger effect = lower value 1.02 | locus YER016W, strain bim1, stronger effect = lower value 1.02 | locus YER110C, stronger effect = lower value 1.01 | locus YER111C, strain swi4, stronger effect = lower value 1.02 | locus YER155C, strain BEM2 (second series), stronger effect = lower value 1.04 | locus YER155C, strain BEM2, stronger effect = lower value 1.01 | locus YER167W, strain BCK2, stronger effect = lower value 1.02 | locus YFR010W, strain ubp6, stronger effect = lower value 1.03 | locus YGL078C, strain dbp3, stronger effect = lower value 1 | locus YGL086W, strain mad1, stronger effect = lower value 1.01 | locus YGL167C, strain pmr1, stronger effect = lower value 1.02 | locus YGL173C, strain kem1, stronger effect = lower value 1.02 | locus YGL227W, strain vid30, stronger effect = lower value 1.02 | locus YGL240W, strain doc1, stronger effect = lower value 1.04 | locus YGL248W, strain PDE1, stronger effect = lower value 1.03 | locus YGL253W, strain hxk2, stronger effect = lower value 1.02 | locus YGR078C, strain PAC10, stronger effect = lower value 1.04 | locus YGR135W, strain pre9, stronger effect = lower value 1.01 | locus YGR252W, strain gcn5, stronger effect = lower value 0.989 | locus YHR013C, strain ard1, stronger effect = lower value 1.04 | locus YHR027C, strain rpn1, stronger effect = lower value 1.02 | locus YHR030C, strain SLT2, stronger effect = lower value 1.02 and 0.985 | locus YHR079C, strain IRE1 (second series), stronger effect = lower value 1.01 | locus YHR079C, strain IRE1, stronger effect = lower value 0.994 | locus YHR094C, strain hxt1, stronger effect = lower value 0.984 | locus YHR129C, strain ARP1, stronger effect = lower value 1.02 | locus YHR142W, strain chs7, stronger effect = lower value 1.01 | locus YHR200W, strain rpn10, stronger effect = lower value 1 | locus YIL066C, strain RNR3, stronger effect = lower value 1.04 | locus YIL073C, strain SPO22, stronger effect = lower value 1.02 | locus YIL125W, strain kgd1, stronger effect = lower value 1.01 | locus YIR030C, strain dcg1, stronger effect = lower value 1 | locus YJL092W, strain hpr5, stronger effect = lower value 1.01 | locus YJL095W, strain BCK1 (second series), stronger effect = lower value 1.02 | locus YJL095W, strain BCK1, stronger effect = lower value 1.04 and 0.986 | locus YJL115W, strain asf1, stronger effect = lower value 1.02 | locus YJL129C, strain trk1, stronger effect = lower value 1.02 | locus YJL134W, strain LCB3, stronger effect = lower value 1.02 | locus YJL154C, strain vps35, stronger effect = lower value 1 | locus YJL164C, strain tpk1, stronger effect = lower value 1.02 | locus YJL166W, strain qcr8, stronger effect = lower value 1.02 | locus YJL168C, strain set2, stronger effect = lower value 0.997 | locus YJL187C, strain SWE1 (second series), stronger effect = lower value 1.04 | locus YJL187C, strain SWE1, stronger effect = lower value 1.02 | locus YJR043C, strain POL32, stronger effect = lower value 1.04 | locus YJR066W, strain TOR1, stronger effect = lower value 0.957 | locus YKL009W, strain mrt4, stronger effect = lower value 1 | locus YKL068W, stronger effect = lower value 1.01 | locus YKL085W, strain MDH1 (second series), stronger effect = lower value 0.998 | locus YKL085W, strain MDH1, stronger effect = lower value 0.998 | locus YKL160W, strain elf1, stronger effect = lower value 1.01 | locus YKL190W, strain CNB1, stronger effect = lower value 1.02 | locus YKR001C, strain vps1, stronger effect = lower value 1.01 | locus YKR026C, strain gcn3, stronger effect = lower value 0.994 | locus YKR091W, strain srl3, stronger effect = lower value 1.02 | locus YLL001W, strain dnm1, stronger effect = lower value 1.03 | locus YLL026W, stronger effect = lower value 1.02 | locus YLL041C, strain sdh2, stronger effect = lower value 1.01 | locus YLR027C, strain aat2, stronger effect = lower value 1.02 | locus YLR039C, strain RIC1, stronger effect = lower value 1.07 | locus YLR058C, strain SHM2, stronger effect = lower value 1.02 | locus YLR102C, strain apc9, stronger effect = lower value 0.989 | locus YLR113W, strain HOG1, stronger effect = lower value 0.976 | locus YLR221C, strain rsa3, stronger effect = lower value 1.02 | locus YLR258W, strain gsy2, stronger effect = lower value 1.03 | locus YLR262C, strain YPT6 (second series), stronger effect = lower value 1.02 | locus YLR262C, strain YPT6, stronger effect = lower value 1.07 | locus YLR268W, strain sec22, stronger effect = lower value 0.999 | locus YLR320W, strain mms22, stronger effect = lower value 1.04 | locus YLR330W, strain CHS5, stronger effect = lower value 1.02 | locus YLR342W, strain FKS1 (second series), stronger effect = lower value 1.02 | locus YLR342W, strain FKS1, stronger effect = lower value 1.03 | locus YLR357W, strain rsc2, stronger effect = lower value 1.04 | locus YLR370C, strain arc18, stronger effect = lower value 1.01 | locus YLR371W, strain rom2, stronger effect = lower value 1 | locus YLR384C, strain iki3, stronger effect = lower value 0.999 | locus YLR418C, strain cdc73, stronger effect = lower value 0.99 | locus YML016C, strain PPZ1, stronger effect = lower value 1.02 | locus YML032C, strain rad52, stronger effect = lower value 0.997 | locus YML120C, strain ndi1, stronger effect = lower value 1.02 | locus YML124C, strain tub3, stronger effect = lower value 1.01 | locus YMR058W, strain fet3, stronger effect = lower value 1.01 | locus YMR078C, strain ctf18, stronger effect = lower value 0.99 | locus YMR125W, strain sto1, stronger effect = lower value 1.03 | locus YMR129W, stronger effect = lower value 1.01 | locus YMR205C, strain PFK2, stronger effect = lower value 1.04 | locus YMR223W, strain ubp8, stronger effect = lower value 1.01 | locus YMR231W, strain pep5, stronger effect = lower value 1.02 | locus YMR263W, strain SAP30, stronger effect = lower value 1.03 | locus YMR307W, strain GAS1, stronger effect = lower value 1.11 | locus YNL067W, strain RPL9B, stronger effect = lower value 1.04 | locus YNL071W, strain lat1, stronger effect = lower value 1.02 | locus YNL153C, strain GIM3, stronger effect = lower value 1.04 | locus YNL183C, strain NPR1, stronger effect = lower value 0.955 | locus YNL209W, strain ssb2, stronger effect = lower value 1.03 | locus YNL233W, strain BNI4, stronger effect = lower value 1.03 | locus YNL248C, strain rpa49, stronger effect = lower value 1.02 | locus YNL250W, strain rad50, stronger effect = lower value 0.994 | locus YNL271C, strain bni1, stronger effect = lower value 1 | locus YNL298W, strain CLA4, stronger effect = lower value 0.998 | locus YNL307C, strain MCK1, stronger effect = lower value 1.01 | locus YNL322C, strain KRE1 (second series), stronger effect = lower value 1.02 | locus YNR049C, strain mso1, stronger effect = lower value 1.03 | locus YNR052C, strain pop2, stronger effect = lower value 0.995 | locus YOL012C, strain htz1 0.795 | locus YOL147C, strain pex11, stronger effect = lower value 0.993 | locus YOR001W, strain rrp6, stronger effect = lower value 1.01 | locus YOR061W, strain CKA2, stronger effect = lower value 1.02 | locus YOR069W, strain VPS5, stronger effect = lower value 1.02 | locus YOR070C, strain gyp1, stronger effect = lower value 1.02 | locus YOR080W, strain dia2, stronger effect = lower value 1.02 | locus YOR083W, strain WHI5, stronger effect = lower value 1.01 | locus YOR106W, strain vam3, stronger effect = lower value 1.02 | locus YOR136W, strain idh2, stronger effect = lower value 0.991 | locus YOR144C, strain elg1, stronger effect = lower value 0.991 | locus YOR184W, strain ser1, stronger effect = lower value 1.01 | locus YOR231W, strain MKK1, stronger effect = lower value 0.978 | locus YOR265W, strain rbl2, stronger effect = lower value 1.02 | locus YOR270C, strain vph1, stronger effect = lower value 1.03 | locus YOR290C, strain snf2, stronger effect = lower value 0.991 | locus YOR316C, strain cot1, stronger effect = lower value 0.991 | locus YPL051W, strain arl3, stronger effect = lower value 1.01 | locus YPL078C, strain atp4, stronger effect = lower value 1.01 | locus YPL106C, strain sse1, stronger effect = lower value 1.01 | locus YPL240C, strain hsp82, stronger effect = lower value 1.03 | locus YPL241C, strain CIN2, stronger effect = lower value 1.02 | locus YPL256C, strain CLN2, stronger effect = lower value 0.97 | locus YPR119W, strain clb2, stronger effect = lower value 0.989 | locus YPR141C, strain kar3, stronger effect = lower value 1 | locus YPR163C, strain tif3, stronger effect = lower value 0.99 | locus YPR167C, strain met16, stronger effect = lower value 1.01 | strain wtn01, stronger effect = lower value 0.99
